{"source": "PubChem BioAssay AID1259343", "about": "(VanderVen Lab, College of Veterinary Medicine, Cornell …, 2017)", "note": "Among all 6,200 compounds or so, about 2,900 (47%) were called active. So high a share suggests a set chosen from earlier hits. This is one part of the list. A number with no mark means an inactive call. No stated cut-off is given here; in the data, active means inhibition above about 50%; inactive means the rest."}
{"test": "Mycobacterium tuberculosis growth inhibition, primary screen (AID 1259343)", "details": "inhibition: at 10 µM, hits give high values; outcome: 10 uM"}
{"smiles": "C=C(C)CN(CC)c1nc(N)c(C#N)c(C(C#N)Cc2ccc(C)cc2)c1C#N", "note": "(stereo unspecified)", "inhibition": "21.1%"}
{"smiles": "CCOC(=O)C(C)Sc1ncnc2c1nnn2-c1ccc(OC)cc1", "note": "(stereo unspecified)", "inhibition": "75.5% (active)"}
{"smiles": "CC(NCc1cn[nH]c1-c1ccc(-c2ccccc2)cc1)c1ccc(F)cc1", "note": "(stereo unspecified)", "inhibition": "83.9% (active)"}
{"smiles": "COC(=O)CCCCCNC(=O)c1cc([N+](=O)[O-])cc([N+](=O)[O-])c1", "inhibition": "93.7% (active)"}
{"smiles": "O=c1c2c3nc4ccccc4nc3n(C3CCCC3)c2ncn1Cc1ccco1", "inhibition": "-15.8%"}
{"smiles": "O=C(Nc1ccc(Oc2ccccc2F)cc1)C1CCN(C(=O)C2CCCO2)CC1", "note": "(stereo unspecified)", "inhibition": "inactive"}
{"smiles": "Fc1ccccc1CN1CCCC2(CCN(C3CCN(CCc4ccccc4)CC3)C2)C1", "note": "(stereo unspecified)", "inhibition": "13.5%"}
{"smiles": "COc1ccc(/C=C/CN2CCN(c3cc(-n4cccn4)ncn3)CC2)cc1", "inhibition": "89.8% (active)"}
{"smiles": "Fc1ccc(C2C=C(c3ccccc3)Nc3nc(C(F)(F)F)nn32)cc1F", "note": "(stereo unspecified)", "inhibition": "3.02%"}
{"smiles": "CC(C)(C)C(=O)NC(=S)NCCc1ccccc1", "inhibition": "58.1% (active)"}
{"smiles": "O=C(Nc1ncc(Cc2ccccc2Cl)s1)c1cnccn1", "inhibition": "92.8% (active)"}
{"smiles": "COc1ccc(OCCNc2ccccc2-c2nn[nH]n2)cc1", "inhibition": "22.1%"}
{"smiles": "O=C1N(c2ccccc2)C(c2ccco2)C1(F)F", "note": "(stereo unspecified)", "inhibition": "40.3%"}
{"smiles": "N#CC1(c2ccccc2)CCC2(CC1)N=C(N)Nc1nc3cc4c(cc3n12)OCCCO4", "note": "(stereo unspecified)", "inhibition": "45.8%"}
{"smiles": "O=C(NC1CCCC1)c1nc(-c2cccs2)no1", "inhibition": "79.1% (active)"}
{"smiles": "COC(=O)c1ccc(CSc2n[nH]c(=S)s2)o1", "inhibition": "inactive"}
{"smiles": "N#Cc1c(SCc2ccccc2Cl)sc2c(=O)[nH]c(=O)[nH]c12", "inhibition": "67.2% (active)"}
{"smiles": "COc1ccc(CC(=O)Nc2cc(C)nn2-c2nc(C)cc(=O)[nH]2)cc1OC", "inhibition": "99% (active)"}
{"smiles": "COc1ccc(-c2nc(CN3CCN(c4ccc(C)cc4C)CC3)c(C)o2)cc1", "inhibition": "67.6% (active)"}
{"smiles": "Clc1ccc(CCCc2nc3ccc(Cl)cc3[nH]2)c(Cl)c1", "inhibition": "99.6% (active)"}
{"smiles": "CC1CCCC(NC(=O)c2cc3c(s2)CSC3)C1C", "note": "(stereo unspecified)", "inhibition": "55.5% (active)"}
{"smiles": "Cc1cccc(C)c1NC(=O)CN(C)c1cnn(Cc2ccccc2)c(=O)c1Cl", "inhibition": "32.3%"}
{"smiles": "FC(F)(F)c1ccnn1-c1nc(-c2ccc(Br)cc2)cs1", "inhibition": "16.4%"}
{"smiles": "C/C(=C\\c1ccccc1)C1Nc2ccccc2C(=O)N1C", "note": "(stereo unspecified)", "inhibition": "48.1%"}
{"smiles": "CN(C)c1cc[n+](Cc2c(Cl)cccc2Cl)cc1", "inhibition": "21.9%"}
{"smiles": "COc1ccc(C2Oc3ccccc3C3CC(c4ccccc4)=NN32)cc1OC", "note": "(stereo unspecified)", "inhibition": "-33.1%"}
{"smiles": "COc1ccc(NS(=O)(=O)c2ccc(Cl)c(Cl)c2)cc1", "inhibition": "86.7% (active)"}
{"smiles": "CCC(C(=O)c1ccc2ncccc2c1)c1ccccc1", "note": "(stereo unspecified)", "inhibition": "58.2% (active)"}
{"smiles": "O=C(COc1ccc2ccccc2c1)N1CCC(Nc2ccccc2)CC1", "inhibition": "3.84%"}
{"smiles": "O=C(COC1CCCCC1)Nc1ccc(-c2nccs2)cc1", "inhibition": "-7.41%"}
{"smiles": "COCC(=O)Nc1ccc(-c2cc(OC)cc(OC)c2)cc1", "inhibition": "88.7% (active)"}
{"smiles": "Cc1ccc(Sc2cncc3sc(C(N)=O)cc23)cc1", "inhibition": "68% (active)"}
{"smiles": "O=C(OCc1cc2c(cc1Br)OCO2)c1cccc(O)c1", "inhibition": "-12.8%"}
{"smiles": "OCC(O)Cn1c2ccc(Br)cc2c2cc(Br)cc(Br)c21", "note": "(stereo unspecified)", "inhibition": "17.8%"}
{"smiles": "CSCCC(=O)N1CCC(C(=O)Nc2ccc(Oc3ccccc3F)cc2)CC1", "inhibition": "76.3% (active)"}
{"smiles": "CC(C)COc1ccc(NC(=O)c2nn(C)c(=O)c3ccccc23)cc1Cl", "inhibition": "24.1%"}
{"smiles": "COc1ccc2c(c1)c(CC(=O)O)c(C)n2C(=O)c1ccc(Cl)cc1", "inhibition": "43.2%"}
{"smiles": "O=c1ccc(-c2ccc3c(c2)OCO3)nn1Cc1cccc2ccccc12", "inhibition": "-9.21%"}
{"smiles": "Cc1nnc2sc(COc3ccc(Cl)cc3Cl)nn2c1=O", "inhibition": "78.4% (active)"}
{"smiles": "Cc1cccc2c(=O)n(CC(=O)NCCc3cccc(F)c3)cnc12", "inhibition": "25.4%"}
{"smiles": "CCOc1ccccc1OCCOc1ccccc1F", "inhibition": "88.9% (active)"}
{"smiles": "CC1CC(OCC(O)CN2CCC(CN3C(=O)c4cccc5cccc(c45)C3=O)CC2)CC(C)(C)C1", "note": "(stereo unspecified)", "inhibition": "90.1% (active)"}
{"smiles": "CN(CCCC1CCCC1)C(=O)c1cnon1", "inhibition": "12.9%"}
{"smiles": "O=C(CN(C1CCCCC1)C1CC1)Nc1ccc(Cl)cn1", "inhibition": "37.5%"}
{"smiles": "Cc1cccc(C(=O)NC(=NCCN2CCCC2)OCC(C)C)c1", "inhibition": "5.15%"}
{"smiles": "CCCc1nc2sc3c(NCCN(C)C)ncnc3c2c2c1CCCC2", "inhibition": "-36.3%"}
{"smiles": "Clc1ccccc1CSc1nnc(-c2ccc3c(c2)OCO3)o1", "inhibition": "1.82%"}
{"smiles": "CC(=O)N1CCN(CC(=O)Nc2nc3ccc(F)cc3s2)CC1", "inhibition": "15.5%"}
{"smiles": "CN(Cc1ccoc1)C(=O)c1cn(Cc2cccc(C(F)(F)F)c2)nn1", "inhibition": "14.9%"}
{"smiles": "CCc1c(C)nc(-n2nc(C)cc2NC(=O)c2cc(OC)cc(OC)c2)[nH]c1=O", "inhibition": "101% (active)"}
{"smiles": "O=C(Cc1cc(-c2cc3ccccc3o2)on1)NCc1cccs1", "inhibition": "28.1%"}
{"smiles": "CCCCc1oc2ccccc2c1C(=O)c1cc(I)c(OCCN(CC)CC)c(I)c1", "inhibition": "77% (active)"}
{"smiles": "FC(F)(F)c1nc(Nc2ccc3c(c2)OCCCO3)c2ccccc2n1", "inhibition": "100% (active)"}
{"smiles": "O=S(=O)(Nc1nc2ccccc2nc1Cl)c1cccc(C(F)(F)F)c1", "inhibition": "38.5%"}
{"smiles": "COc1cc(C(=O)Nc2cc(C)cc(C)c2)cc(Cl)c1O", "inhibition": "-11.6%"}
{"smiles": "C=CCc1ccccc1OCCn1cnc2ccccc21", "inhibition": "57% (active)"}
{"smiles": "N#Cc1ccc(NCCc2cccc(F)c2)cn1", "inhibition": "36.5%"}
{"smiles": "COC(=O)c1sc2c(c1N)CCC(C(C)(C)C)C2", "note": "(stereo unspecified)", "inhibition": "29.1%"}
{"smiles": "CC12CCC(O)CC1=CCC1C2CCC2(C)C(O)C(=Cc3ccc([N+](=O)[O-])cc3)CC12", "note": "(stereo unspecified)", "inhibition": "-53.2%"}
{"smiles": "COc1cccc(C(=O)Nc2ccc(S(=O)(=O)C(F)F)cc2)c1", "inhibition": "-1.65%"}
{"smiles": "Nc1ncc(N=Nc2cccc(C(F)(F)F)c2)s1", "inhibition": "2.91%"}
{"smiles": "CCOc1ccc(OCCCOc2ccc(I)cc2)cc1", "inhibition": "92.8% (active)"}
{"smiles": "O=C(Cc1ccc(Br)cc1)NC1CCCC1", "inhibition": "82.1% (active)"}
{"smiles": "CC(=O)Nc1sc2c(c1-c1nc3ccccc3s1)CCN(C(C)C)C2", "inhibition": "68.3% (active)"}
{"smiles": "CCN1CCc2c(sc(NC(=O)c3ccco3)c2-c2nc3ccccc3s2)C1", "inhibition": "87.1% (active)"}
{"smiles": "CCC(O)c1ccc(OCCCC(C)(C)C#N)cc1", "note": "(stereo unspecified)", "inhibition": "90.6% (active)"}
